In the library only some 4.6% were active in any assay of this set; here they are far more common.
TRHR agonist = TRH receptor (human) agonism. activation, % at 2 µM. 360,000 compounds, 0.18% hits. AID 493084. TRHR cells, calcium flux fluo-8, FDSS agonist mode. P34981; further: 0% is about no effect
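TRHR-expressing cells loaded with fluo-8 calcium dye; 23 nL library compound pin-transferred, kinetic FDSS fluorescence (Ex 480/Em 530) recorded about 180 s for agonist-induced calcium release, before a 10 nM TRH EC20 addition for potentiator mode.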
TRHR PAM = allosterically enhances the human TRH receptor; P34981; TRHR cells, fluo-8 calcium fluorescence, EC20 TRH enhancement; enhancement, % at 2 µM; 360,000 compounds, 0.66% hits; in the data active means enhancement above about 30%; further: 0% is about no effect
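TRHR-expressing cells loaded with fluo-8 calcium dye were read kinetically (ex 480/em 530) during compound addition, then stimulated with an EC20 of TRH (10 nM final). Enhancement of the Gq-mediated intracellular calcium response was scored.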
D1 potentiator = potentiators of human D1 dopamine receptor | HEK293 TREx D1 cells, calcium flux, dopamine EC20 potentiation | 360,000 compounds, 0.036% hits | P21728 | potentiation, % at 10 µM; in the data active means potentiation above about 30%; further: 0% is about no effect
Target sequence (P21728 whole entry, looked up): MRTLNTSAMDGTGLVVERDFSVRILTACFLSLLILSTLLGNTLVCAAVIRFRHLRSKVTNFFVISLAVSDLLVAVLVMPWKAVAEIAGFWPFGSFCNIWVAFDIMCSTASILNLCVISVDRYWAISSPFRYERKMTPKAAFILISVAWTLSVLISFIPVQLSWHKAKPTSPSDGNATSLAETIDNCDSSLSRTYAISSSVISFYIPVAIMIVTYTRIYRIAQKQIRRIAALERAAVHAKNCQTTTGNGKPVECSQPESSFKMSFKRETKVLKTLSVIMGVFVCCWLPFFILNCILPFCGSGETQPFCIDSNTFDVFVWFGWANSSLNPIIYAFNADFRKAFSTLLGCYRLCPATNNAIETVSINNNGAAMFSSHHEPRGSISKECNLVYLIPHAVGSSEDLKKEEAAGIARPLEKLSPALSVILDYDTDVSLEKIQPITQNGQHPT
D1 agonist = agonists of human D1 dopamine receptor | P21728 | HEK293 T-REx D1 cells, calcium flux, agonist mode | activation, % at 2 µM | 360,000 compounds, 1% hits; further: 0% is about no effect
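Inducible HEK293 T-REx D1 cells, force-coupled to calcium signalling, were plated at 4000 cells/well with tetracycline and held overnight at 30 C. After no-wash calcium dye loading, compound-evoked calcium rise over 180 s flagged agonists.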
D1 antagonist = antagonists of human D1 dopamine receptor; HEK293 TREx D1 cells, calcium flux, dopamine EC80; active compounds read low; activity change, negative = inhibition, % at 10 µM; 360,000 compounds, 3.2% hits; in the data active means activity change below about -30%; further: on the % scale 0 is the no-effect control and ±100 the full control effect
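After overnight tetracycline induction at 30 C, force-coupled D1 HEK293 cells took up a no-wash calcium dye at room temperature. Compounds were added and monitored 180 s, and the response to EC80 dopamine was then recorded.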
* = called active by the depositor; · = no result given. Unless noted, no stated cut-off is given here; in the data, active means activation above about 30%; inactive means the rest.

SMILES	TRHR agonist	TRHR PAM	D1 potentiator	D1 agonist	D1 antagonist
CCN1C(=O)C(CC(=O)Nc2ccc(OC)cc2)N(CCCN2CCN(c3ccc(F)cc3)CC2)C1=S (stereo not drawn)	1	0	-6	11	-43*
Cc1ccc(C(C(=O)NC2CCCC2)N(Cc2ccco2)C(=O)CCC(=O)Nc2cc(C)on2)cc1 (stereo not drawn)	0	-1	-5	2	-32*
COc1cc(C(C)=O)ccc1OCC(O)CN1CCN(c2ccc(C)cc2C)CC1 (stereo not drawn)	0	4	-1	3	-39*
Cc1ccc(-c2nc3ccccc3[nH]2)s1	-1	35*	1	2	1
C=COCCNC(=O)Nc1ccc(Cl)c(Cl)c1	-1	15	-2	47*	-57*
CC(C)(C)[C@H]1C=C(C(N)=O)O[C@@H](OCc2ccc(CO)cc2)C1	0	-6	2	-3	-31*
Cc1ccc(-n2cc3c(c2-c2ccccc2Br)c(=O)n(C)c(=O)n3C)cc1N	-1	-1	0	0	-25
CC(=O)N1CCC(N(CCN2CCOCC2)C(=S)Nc2ccc(C)cc2)CC1	1	-1	-2	1	-2
Cc1ccc(N(CC(=O)N/N=C/c2cc(C)n(-c3ccccc3C)c2C)S(C)(=O)=O)cc1	1	33*	-9	0	-30*
N=C1/C(=C\c2coc3ccccc3c2=O)C(=O)N=C2SC(c3ccncc3)=NN12	146*	33*	-2	256*	-31*
Cc1ccc(NC(=O)N2CCN(C)c3ncccc32)cc1C	-1	-3	-1	1	6
COc1ccccc1N(C)S(=O)(=O)c1ccc(C(=O)Nc2ccc3nc(C)sc3c2)cc1	1	2	-1	9	-44*
CCOc1ccc(C(=O)NCC(c2ccc3c(c2)OCO3)N2CCN(C)CC2)cc1 (stereo not drawn)	0	-6	-4	0	5
NC(=O)CSc1nnc(Cc2csc(Nc3ccccc3)n2)n1Cc1ccccc1	0	-4	-4	1	11
CCc1ccc2oc(C(=O)NCc3ccncc3)c(C)c2c1	1	3	-4	-1	0
COc1ccc(CNC(=O)CN(c2ccccc2OC)S(=O)(=O)c2ccc(C)cc2)cc1	0	0	0	44*	-32*
O=C(CN1Cc2ccccc2C1=O)Nc1cc(F)ccc1F	0	-9	-1	-2	-6
Cc1c(C)n(Cc2ccc(F)cc2)c2ccc(C(=O)N3CCN(c4ccc(Cl)cc4)CC3)cc12	0	0	-3	4	-10
Cc1cccc(/C=C2\Sc3ccc(C(=O)N4CCOCC4)cc3N(C)C2=O)c1	0	0	5	5	-9
Cc1cccc(C)c1-n1ncc(C(=O)NCCCN2CCC(C)CC2)c1C1CCN(C(=O)OC(C)(C)C)CC1	2	13	14	11	29
COc1ccccc1NC(=O)Cn1c(=O)n(CC2CCC(C(=O)NCCc3ccccc3)CC2)c(=O)c2ccccc21 (stereo not drawn)	0	6	-2	2	10
Cc1nc2cc(CO)ccc2n1C	0	1	1	1	0
CCc1ccc(NC(=O)C2CCN(S(=O)(=O)c3c(C)noc3/C=C\c3ccc(OC)cc3)CC2)cc1	1	4	6	3	10
Cc1ccc(N=C2NC(=O)S/C2=C\c2ccco2)cc1	-1	0	-8	9	-36*
Cc1cc(C)n2nc(SCN3C(=O)c4ccccc4C3=O)nc2n1	-3	-10	0	1	-33*
SMILES	TRHR agonist	TRHR PAM	D1 potentiator	D1 agonist	D1 antagonist
CC(C)c1ccc(OCc2ccc(C(=O)O)o2)cc1	0	-2	-6	5	4
CC(=O)Nc1ccc2nc(CN3CCN(Cc4ccc(F)cc4)C(CCO)C3)ccc2c1 (stereo not drawn)	0	36*	3	3	-4
Cc1ccc(C(=O)NNC(=S)Nc2cccc3ccccc23)s1	0	-2	-18	3	-37*
COc1ccccc1S(=O)(=O)Cc1ccc(C(=O)NCc2ccc(Cl)cc2)o1	0	-3	0	2	8
COc1ccc(Cn2c(=O)c3oc4ccccc4c3n(Cc3cccc(F)c3)c2=O)cc1	0	0	-6	9	6
CN(C)CCCNCCCCNC(=O)/C=N/O	-1	-3	4	4	-23
Cc1ccc(NC(=O)c2ccc(F)c(S(=O)(=O)N3CCc4ccccc4C3)c2)cc1F	1	2	-1	4	3
CCCS(=O)(=O)N1CC(=O)N(c2cc(C)cc(C)c2)C(C)(C(=O)NC2CCCCCC2)C1 (stereo not drawn)	-1	-4	0	-2	-31*
CCOc1ccc(-c2nn(-c3ccccc3)cc2C2NC(=O)NC(C)=C2C(=O)OC(C)C)cc1 (stereo not drawn)	2	1	-1	13	-1
Cc1c(CCO)c(=O)n(C)n1C(=O)c1ccc(F)cc1	0	-1	-7	5	12
OC(CN1CCCCC1)CN1CCCCC1	0	11	-2	3	4
C/C(=N\O)c1ccc(Cl)c(Cl)c1	0	1	-8	1	-49*
COc1ccc(C(=O)CN2C3=NCCCN3c3ccccc32)cc1OC	0	-7	-2	0	-44*
COc1c(CC=C(C)C)cc(C2CC(=O)c3c(O)cc(O)cc3O2)cc1CC=C(C)C (stereo not drawn)	0	33*	-8	3	-13
COc1ccc(OC)c(CCNC(=O)Cn2nc(C)c3c(C)n(-c4ccc(C)cc4)nc3c2=O)c1	-1	-2	-3	2	1
O=c1nc(/C=C/c2ccc(-c3ccc(F)cc3)o2)cc(C(F)(F)F)[nH]1	26	15	0	98*	-20
Cc1ccc2c(nc3s/c(=C\c4ccc(-c5ccccc5C(=O)O)o4)c(=O)n32)c1C	54*	9	-3	191*	-5
COc1ccc(C(=O)C2CCN(C(=O)c3ccc(C)cc3)CC2)cc1	-1	-5	-1	4	-21
CS(=O)(=O)N(CC(=O)N1CCc2ccccc2C1)c1cccc([N+](=O)[O-])c1	0	32*	-4	1	-78*
Cc1cccc2sc(N3CCN(C(=O)c4cccs4)CC3)nc12	0	-6	-8	4	-9
CCOC(=O)c1c(NC(=O)COC)sc(C)c1C	0	-5	0	-1	11
Cc1[nH]c2c(C)cccc2c1CCNC(=O)c1cc2ccccc2oc1=O	2	3	-5	-1	3
Cc1c(Cl)cccc1NC(=O)Nc1ccc2snnc2c1	2	-1	-4	39*	-29
Cc1ccc(C(=O)Nc2onc3c2CCCC3)cc1	0	2	-2	0	-16
Cc1cc(NC(=O)CCN2CCC(C(N)=O)CC2)ccc1Br	-1	7	-2	4	-4
